Screening data from PubChem.
Most compounds without a hit are left out; they make up all but 20% or so of the library.
Shiga toxin inh: Shiga toxin inhibition; Vero cells, Shiga toxin protein synthesis inhibition reporter; inhibition, % at 38.7 µM; AID 2315; hit rate 9.2% among 290,000; in the data active = inhibition mostly above about 28%, no sharp cut-off; inactive = mostly below about 43%
CHX counter: counter-screen hit for Shiga toxin inhibitors, cycloheximide; cell reporter, cycloheximide protein synthesis inhibition counterscreen; max response, %; hit rate 12% among 300,000; AID 2314; in the data active = max response mostly above about 13%, no sharp cut-off; inactive = mostly below about 14%; also: read at 38.3 µM for the half of the compounds with a filed dose
HCMV antiviral: blocks human cytomegalovirus replication. activity change, negative = inhibition, % at 57.5 µM. hit rate 4.5% among 410,000. HFF cells, HCMV-luciferase reporter, 72 h; hits give low values; in the data active = activity change below about -60%; inconclusive = no clear call, values can overlap the other calls; inactive = above about -39%
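Two compound doses tested in HFFs infected with HCMV-luciferase, MOI 1 PFU/cell, 72 h at 37C. Lysate luminescence read with OneGlo; data normalized against buffer-only and 10uM Salinomycin inhibitor controls.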
Pf growth 96h: P. falciparum growth inhibition at 96 hour, primary screen for plastid delayed-death inhibitors; P. falciparum luciferase reporter growth, 96 h; Potency, µM (series often up to 28.7 µM), most hits filed as inhibitors; hit rate 6.9% among 320,000; AID 504834
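Two-generation exposure (96 h) targets delayed-death phenotype. Reporter parasites carrying integrated firefly luciferase, in red cells at 2% hematocrit and 0.05% parasitemia final, kept at 37 C, 5% CO2; luminescence loss indicates inhibition.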
Pf growth 48h: inhibits P. falciparum growth in the first generation, 48 h; P. falciparum luciferase growth in erythrocytes, 48 h; Potency, µM (series often up to 28.7 µM), hits mostly inhibitors; hit rate 5.9% among 310,000
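In quantitative HTS format, infected erythrocytes bearing luciferase-reporter parasites were treated for a single generation at 37 C. Luminescence after adding detection reagent served as the growth measure.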
Numbers stand for hits; – = inactive; ? = inconclusive; · = not tested or not shown. Unless noted, calls follow the shape of the dose curve; as a rule, active = well fitted inhibition curve with a large enough effect; inconclusive = small, poorly fitted or top-dose-only effect, or another doubt; inactive = no such curve, though single readings can be large or run the other way.

SMILES	Shiga toxin inh	CHX counter	HCMV antiviral	Pf growth 96h	Pf growth 48h
CCN(CC)S(=O)(=O)c1cccc(C(=O)N[C@H](C(=O)O)C(C)C)c1	–	–	–	–	·
COc1cc(CNCCN2CCOCC2)ccc1OCc1ccccc1Cl	–	–	–	12µM	?
Nc1sccc1C(=O)NCCN1CCOCC1	·	·	–	·	·
CCCC1CCC(c2ccc(C(N)=O)cc2)CC1 (stereo not given)	–	–	–	–	–
CC(C)=CCN1CCN(Cc2cnc(N3CCCC3)s2)CC1CCO (stereo not given)	–	–	–	–	–
Cc1cc(=O)oc(C)c1C(=O)Nc1ccc2ncccc2c1	–	–	–	·	9.3µM
Cc1ccccc1C(=O)Nc1ccccc1C(=O)N/N=C\c1ccco1	–	–	–	–	–
CCOc1ccc(S(=O)(=O)NCCC(=O)NCC2(N3CCCCC3)CCCCC2)cc1	–	–	–	?	–
CCN(Cc1nc2cc(Cl)ccc2c(=O)[nH]1)C(=O)COc1ccccc1Cc1ccccc1	·	·	–	?	?
Cc1ccc(OCC(=O)Nc2ccccc2C(N)=O)cc1	·	34.8	–	?	–
C#CCN1C=CC(=O)[C@@H](OC(=O)Nc2ccc(Cl)cc2)[C@H]1c1ccccc1Br	·	·	–	·	·
O=C(NCCc1csc(-c2cccnc2)n1)c1ccccc1	–	–	–	?	?
CC(=O)Oc1ccc(-c2nc(-c3cccnc3)no2)cc1	41	39	–	–	–
Cc1ccc(C)c(NC(=O)Cn2c(=O)n(Cc3cccs3)c(=O)c3cccnc32)c1	·	·	–	·	·
COc1cccc(CSc2nc3ccncc3n2CC(=O)Nc2ccc(OC)c(OC)c2OC)c1	·	·	–	·	·
Cc1nc(C)c(C(=O)OCC(=O)Nc2cccc(C)c2C)s1	·	·	–	–	–
COc1ccc2nc(NC(=O)CN3CCN(C)CC3)sc2c1	152	46	–	–	–
Cc1nc(N2CCN(Cc3nc4ccccc4[nH]3)CC2)c2oc3ccccc3c2n1	–	–	–	5.9µM	?
CCNC(=S)N1CCN(c2nc(-c3ccc(F)cc3)cs2)CC1	–	9.7	-61	–	–
CCCCNC(=S)N1CCn2cccc2C1c1ccccc1 (stereo not given)	–	–	–	?	4.65µM
CCOC(=O)C[n+]1ccc2c([nH]c3ccccc32)c1C	·	–	–	10µM	–
COc1ccc(N2CCN(C(=O)C3CCC(Cn4c(=S)[nH]c5ccccc5c4=O)CC3)CC2)cc1 (stereo not given)	–	–	-81	–	?
CCC(=O)Nc1cc2nn(-c3ccccc3)nc2cc1Cl	79.9	42.8	–	–	–
COc1ccc(/C(N)=N/OC(=O)c2cccs2)cc1OC	–	–	–	–	–
COc1ccc(/C=N/c2oc(C)c(C)c2C#N)c(OC)c1	–	–	?	11.7µM	–
SMILES	Shiga toxin inh	CHX counter	HCMV antiviral	Pf growth 96h	Pf growth 48h
CCOc1ccc2c(c1)C(c1cccs1)=NNC(c1cccnc1)=N2	–	–	-71	–	–
CCOC(=O)C1CCCN(C(=O)c2cccc(S(=O)(=O)N(Cc3ccccc3)c3ccccc3OC)c2)C1 (stereo not given)	·	·	–	?	10µM
Cc1cc(C(=O)NCCC2=CCCCC2)no1	91	45	–	–	–
COc1ccc(CNC(=O)CCCC(=O)Nc2cccc(Br)c2)cc1	–	–	–	–	–
CCOC(=O)/C=C/C(=O)Nc1cccc([N+](=O)[O-])c1	–	38	·	–	–
CCOc1ccc(NC(=O)c2cc(S(=O)(=O)N3CCN(c4ccccc4F)CC3)ccc2F)cc1	·	·	–	·	·
Cc1cc(C)c2nc(N3CCC(C(=O)N4CCCC4)CC3)sc2c1	–	–	–	?	8.28µM
O=[N+]([O-])c1cc(Cl)ccc1NCCNS(=O)(=O)c1ccccc1	36	19	–	?	–
Cc1cc(C)n(CCNC(=O)c2cc(COc3ccc4ncccc4c3)on2)n1	–	–	–	–	?
